This passage reports composite z-score and z-score results from PubChem BioAssay.

Calls of active or inactive are those of the source.

Experiment [1] has as its system PRMT1 (protein arginine N-methyltransferase 1). Put plainly: small molecules binding arginine methyltransferase PRMT1 – biochemical, small-molecule microarray, 635 nm fluorescence, primary screen (AID 1088).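 Also: binding of Prmt1 protein to compounds spotted on small-molecule microarray slides.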 As to conditions: higher = more signal.
The nature of experiment [2]: growth effects on S. cerevisiae YJM789 – YJM789 clinical isolate, OD600, 24 h, basal, primary screen (AID 1089).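 Also: growth of clinical yeast isolate S. cerevisiae YJM 789 seeded 1000 cells per well; test concentration not given here.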 As to conditions: higher = more signal, called active from +8 up or from −8 down.
A short description of experiment [3]: S. pombe growth modifiers, basal conditions – strain 972, OD600, 24 h, no modulator, primary screen (AID 1090).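 Also: basal condition with compound alone and no growth modifier present; test concentration not given here.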 As to conditions: S. pombe 972 growth, higher = more signal, called active from +8 up or from −8 down.
A short description of experiment [4]: budding yeast growth modifiers under rapamycin – strain BY4716, OD600, 96 h, primary screen (AID 1091). Also: test concentration not given here. As to conditions: S. cerevisiae BY4716 + rapamycin, higher = more signal, called active from +8 up or from −8 down.
Experiment [5] deals with Torsin-1A-interacting protein 2 (Homo sapiens) (UniProt Q8NFQ8). Put plainly: small molecules binding lysate-expressed LULL1 – cell lysate, human LULL1 lysate, 635/667 nm fluorescence, primary screen (AID 1092).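 Also: probe is lysate of COS7 cells overexpressing human LULL1; score merges per-feature 667 nm fluorescence with signal-to-noise.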 As to conditions: small-molecule microarray, hLULL1 lysate binding, 635 nm fluorescence; higher = more signal.
Experiment [6] is described as follows: optical density change of DRC41 E. coli – strain DRC41, OD650, 24 h, E. coli filamentation project, primary screen (AID 1093).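 Also: MC1000 strain lacking acrAB efflux and sulA so SOS filamentation is blocked; test concentration not given here.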 Particulars: E. coli DRC41 growth, higher = more signal, called active from +8 up or from −8 down.
Experiment [7] can be described thus: probe aLefty2 binding to arrayed compounds – biochemical, biotinylated probe, 635/667 nm fluorescence, primary screen (AID 1094).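 Also: score merges spot fluorescence near 667 nm with spot signal-to-noise ratio.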 As to conditions: small-molecule microarray, higher = more signal.
For experiment [8], the system named is Noggin (protein binding on small-molecule microarray). Briefly: small molecules binding Noggin protein – biochemical, 635/667 nm fluorescence, primary screen (AID 1095).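 Also: score merges 667 nm feature fluorescence with signal to noise over triplicate slides.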 Particulars: 635 nm fluorescence, higher = more signal.
The target of experiment [9] is Neurogenic locus notch homolog protein 3 (Homo sapiens) (UniProt Q9UM47). Put plainly: small molecules binding NOTCH3 protein – biochemical, 635/667 nm fluorescence, primary screen (AID 1096). Particulars: small-molecule microarray, 635 nm fluorescence, higher = more signal.
Experiment [10] is described as follows: probe aEGFR binding to arrayed compounds – biochemical, biotinylated probe, 635/667 nm fluorescence, primary screen (AID 1097).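 Also: probe is a biotinylated anti-EGFR antibody binding compounds printed on slides; score combines fluorescence near 667 nm and signal to noise of each spot.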 Particulars: small-molecule microarray, higher = more signal.
In experiment [11] the test system is Plasmodium falciparum Sir2 (PF13_0152, Sir2A). Briefly: Plasmodium falciparum Sir2A binding compounds – biochemical, small-molecule microarray, 635 nm fluorescence, primary screen (AID 1098).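 Also: score merges spot fluorescence intensity with its signal-to-noise ratio.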 As to conditions: fluorescence 635 nm, higher = more signal.
The nature of experiment [12]: probe aDKK1 binding to arrayed compounds – biochemical, biotinylated probe, 635/667 nm fluorescence, primary screen (AID 1099).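 Also: score merges 667nm spot fluorescence with signal to noise across triplicate slides; reference of the scale not given here.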 Particulars: small-molecule microarray, higher = more signal.
The nature of experiment [13]: probe aCHRDL2 binding to arrayed compounds – biochemical, biotinylated probe, 635/667 nm fluorescence, primary screen (AID 1100). Particulars: small-molecule microarray, higher = more signal.
The nature of experiment [14]: change in splice reporter luminescence, either direction, cell-based, HEK293, spliceosome inhibition project, primary screen (AID 1101).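 Also: HEK293 cells carrying a splicing-competent luciferase reporter gene; test concentration not given here.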 As to conditions: HEK293 splicing luciferase reporter, 24 h, higher = more signal, called active from +8 up or from −8 down. On the technique in general: Reporter assays use an easily measured gene product as a stand-in for the process of interest.

The target of experiment [15] is Fibroblast growth factor 10 (Homo sapiens) (UniProt O15520). Briefly: compounds binding fibroblast growth factor 10 – biochemical, small-molecule microarray, 635 nm fluorescence, primary screen (AID 1102). Particulars: FGF10 binding, fluorescence 635 nm, higher = more signal.
Experiment [16] concerns glycogen synthase kinase-3 (GSK3A per assay name; protocol says GSK3B). Put plainly: compounds binding glycogen synthase kinase-3 – biochemical, small-molecule microarray, 635 nm fluorescence, GSK3A, primary screen (AID 1103). Also: the record names both GSK3A and GSK3B. Particulars: fluorescence 635 nm, higher = more signal.
Experiment [17] deals with Epidermal growth factor receptor (Homo sapiens) (UniProt P00533). Briefly: compounds binding epidermal growth factor receptor – biochemical, small-molecule microarray, 635 nm fluorescence, primary screen (AID 1104).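 Also: score merges 667 nm emission intensity with spot signal to noise over triplicate slides.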 Particulars: EGFR binding, higher = more signal.
For experiment [18], the target named is Follistatin-related protein 3 (Homo sapiens) (UniProt O95633). Put plainly: compounds binding follistatin-related protein 3 – biochemical, small-molecule microarray, 635 nm fluorescence, primary screen (AID 1105).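 Also: score merges emission near 667 nm and signal to noise per printed spot across three slides.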 As to conditions: FSTL3 binding, higher = more signal.
Experiment [19] concerns the target Dickkopf-related protein 1 (Homo sapiens) (UniProt O94907). Put plainly: small molecules binding DKK1 protein – biochemical, small-molecule microarray, 635 nm fluorescence scan, primary screen (AID 1106).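 Also: score merges emission near 667 nm with signal to noise over three replicate slides.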 Particulars: higher = more signal.
The test system of experiment [20] is Inhibin beta A chain (activin A). Briefly: small molecules binding activin A – biochemical, small-molecule microarray, 635 nm fluorescence scan, primary screen (AID 1107).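 Also: mouse activin A protein probed at 4.33 µg/mL on printed slides; score merges bound-protein fluorescence near 667 nm with spot signal-to-noise.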 Particulars: INHBA, higher = more signal.

Epidermal growth factor receptor (Homo sapiens), sequence (P00533 whole entry, looked up): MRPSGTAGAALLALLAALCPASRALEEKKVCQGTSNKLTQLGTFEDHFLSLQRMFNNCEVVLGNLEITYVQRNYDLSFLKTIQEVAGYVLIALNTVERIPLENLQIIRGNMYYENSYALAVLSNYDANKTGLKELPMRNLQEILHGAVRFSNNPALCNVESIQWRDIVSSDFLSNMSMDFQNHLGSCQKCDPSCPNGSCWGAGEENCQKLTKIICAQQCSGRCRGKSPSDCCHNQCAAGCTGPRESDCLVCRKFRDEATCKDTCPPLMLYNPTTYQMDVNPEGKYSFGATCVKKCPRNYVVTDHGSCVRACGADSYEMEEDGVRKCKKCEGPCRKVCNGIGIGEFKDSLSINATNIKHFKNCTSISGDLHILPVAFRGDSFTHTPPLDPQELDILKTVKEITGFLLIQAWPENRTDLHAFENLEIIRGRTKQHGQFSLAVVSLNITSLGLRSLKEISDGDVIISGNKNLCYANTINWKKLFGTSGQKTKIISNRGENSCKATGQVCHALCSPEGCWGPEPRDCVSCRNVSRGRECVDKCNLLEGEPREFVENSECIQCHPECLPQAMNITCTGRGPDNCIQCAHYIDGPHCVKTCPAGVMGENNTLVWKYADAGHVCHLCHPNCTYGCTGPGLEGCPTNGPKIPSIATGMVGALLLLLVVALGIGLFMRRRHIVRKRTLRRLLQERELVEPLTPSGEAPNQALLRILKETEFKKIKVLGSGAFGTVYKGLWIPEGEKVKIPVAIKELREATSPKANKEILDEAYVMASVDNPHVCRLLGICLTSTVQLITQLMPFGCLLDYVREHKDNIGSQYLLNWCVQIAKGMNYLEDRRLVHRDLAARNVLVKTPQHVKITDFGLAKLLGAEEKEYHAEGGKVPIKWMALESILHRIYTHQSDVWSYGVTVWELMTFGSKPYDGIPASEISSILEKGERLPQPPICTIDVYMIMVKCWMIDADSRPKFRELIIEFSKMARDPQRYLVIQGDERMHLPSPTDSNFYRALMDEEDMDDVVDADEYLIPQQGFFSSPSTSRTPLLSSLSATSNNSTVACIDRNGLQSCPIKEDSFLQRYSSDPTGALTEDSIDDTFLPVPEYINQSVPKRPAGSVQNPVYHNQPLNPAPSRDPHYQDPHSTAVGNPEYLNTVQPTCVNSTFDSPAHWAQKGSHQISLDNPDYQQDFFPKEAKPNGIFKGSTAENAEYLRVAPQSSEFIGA
Torsin-1A-interacting protein 2 (Homo sapiens), sequence (Q8NFQ8 whole entry, looked up): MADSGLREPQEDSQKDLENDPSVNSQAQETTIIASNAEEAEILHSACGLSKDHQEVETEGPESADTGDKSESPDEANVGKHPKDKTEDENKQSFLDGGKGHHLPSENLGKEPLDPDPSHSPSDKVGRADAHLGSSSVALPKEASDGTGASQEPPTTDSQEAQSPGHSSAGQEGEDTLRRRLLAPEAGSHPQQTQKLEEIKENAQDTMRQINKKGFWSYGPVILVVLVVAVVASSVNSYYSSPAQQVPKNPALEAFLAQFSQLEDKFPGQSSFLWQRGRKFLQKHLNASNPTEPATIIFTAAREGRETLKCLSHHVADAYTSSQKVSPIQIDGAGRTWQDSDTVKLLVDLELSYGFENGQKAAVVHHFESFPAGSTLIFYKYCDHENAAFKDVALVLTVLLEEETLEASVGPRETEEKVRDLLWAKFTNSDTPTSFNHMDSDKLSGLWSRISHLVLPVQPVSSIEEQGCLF
Neurogenic locus notch homolog protein 3 (Homo sapiens), sequence (Q9UM47 whole entry, looked up): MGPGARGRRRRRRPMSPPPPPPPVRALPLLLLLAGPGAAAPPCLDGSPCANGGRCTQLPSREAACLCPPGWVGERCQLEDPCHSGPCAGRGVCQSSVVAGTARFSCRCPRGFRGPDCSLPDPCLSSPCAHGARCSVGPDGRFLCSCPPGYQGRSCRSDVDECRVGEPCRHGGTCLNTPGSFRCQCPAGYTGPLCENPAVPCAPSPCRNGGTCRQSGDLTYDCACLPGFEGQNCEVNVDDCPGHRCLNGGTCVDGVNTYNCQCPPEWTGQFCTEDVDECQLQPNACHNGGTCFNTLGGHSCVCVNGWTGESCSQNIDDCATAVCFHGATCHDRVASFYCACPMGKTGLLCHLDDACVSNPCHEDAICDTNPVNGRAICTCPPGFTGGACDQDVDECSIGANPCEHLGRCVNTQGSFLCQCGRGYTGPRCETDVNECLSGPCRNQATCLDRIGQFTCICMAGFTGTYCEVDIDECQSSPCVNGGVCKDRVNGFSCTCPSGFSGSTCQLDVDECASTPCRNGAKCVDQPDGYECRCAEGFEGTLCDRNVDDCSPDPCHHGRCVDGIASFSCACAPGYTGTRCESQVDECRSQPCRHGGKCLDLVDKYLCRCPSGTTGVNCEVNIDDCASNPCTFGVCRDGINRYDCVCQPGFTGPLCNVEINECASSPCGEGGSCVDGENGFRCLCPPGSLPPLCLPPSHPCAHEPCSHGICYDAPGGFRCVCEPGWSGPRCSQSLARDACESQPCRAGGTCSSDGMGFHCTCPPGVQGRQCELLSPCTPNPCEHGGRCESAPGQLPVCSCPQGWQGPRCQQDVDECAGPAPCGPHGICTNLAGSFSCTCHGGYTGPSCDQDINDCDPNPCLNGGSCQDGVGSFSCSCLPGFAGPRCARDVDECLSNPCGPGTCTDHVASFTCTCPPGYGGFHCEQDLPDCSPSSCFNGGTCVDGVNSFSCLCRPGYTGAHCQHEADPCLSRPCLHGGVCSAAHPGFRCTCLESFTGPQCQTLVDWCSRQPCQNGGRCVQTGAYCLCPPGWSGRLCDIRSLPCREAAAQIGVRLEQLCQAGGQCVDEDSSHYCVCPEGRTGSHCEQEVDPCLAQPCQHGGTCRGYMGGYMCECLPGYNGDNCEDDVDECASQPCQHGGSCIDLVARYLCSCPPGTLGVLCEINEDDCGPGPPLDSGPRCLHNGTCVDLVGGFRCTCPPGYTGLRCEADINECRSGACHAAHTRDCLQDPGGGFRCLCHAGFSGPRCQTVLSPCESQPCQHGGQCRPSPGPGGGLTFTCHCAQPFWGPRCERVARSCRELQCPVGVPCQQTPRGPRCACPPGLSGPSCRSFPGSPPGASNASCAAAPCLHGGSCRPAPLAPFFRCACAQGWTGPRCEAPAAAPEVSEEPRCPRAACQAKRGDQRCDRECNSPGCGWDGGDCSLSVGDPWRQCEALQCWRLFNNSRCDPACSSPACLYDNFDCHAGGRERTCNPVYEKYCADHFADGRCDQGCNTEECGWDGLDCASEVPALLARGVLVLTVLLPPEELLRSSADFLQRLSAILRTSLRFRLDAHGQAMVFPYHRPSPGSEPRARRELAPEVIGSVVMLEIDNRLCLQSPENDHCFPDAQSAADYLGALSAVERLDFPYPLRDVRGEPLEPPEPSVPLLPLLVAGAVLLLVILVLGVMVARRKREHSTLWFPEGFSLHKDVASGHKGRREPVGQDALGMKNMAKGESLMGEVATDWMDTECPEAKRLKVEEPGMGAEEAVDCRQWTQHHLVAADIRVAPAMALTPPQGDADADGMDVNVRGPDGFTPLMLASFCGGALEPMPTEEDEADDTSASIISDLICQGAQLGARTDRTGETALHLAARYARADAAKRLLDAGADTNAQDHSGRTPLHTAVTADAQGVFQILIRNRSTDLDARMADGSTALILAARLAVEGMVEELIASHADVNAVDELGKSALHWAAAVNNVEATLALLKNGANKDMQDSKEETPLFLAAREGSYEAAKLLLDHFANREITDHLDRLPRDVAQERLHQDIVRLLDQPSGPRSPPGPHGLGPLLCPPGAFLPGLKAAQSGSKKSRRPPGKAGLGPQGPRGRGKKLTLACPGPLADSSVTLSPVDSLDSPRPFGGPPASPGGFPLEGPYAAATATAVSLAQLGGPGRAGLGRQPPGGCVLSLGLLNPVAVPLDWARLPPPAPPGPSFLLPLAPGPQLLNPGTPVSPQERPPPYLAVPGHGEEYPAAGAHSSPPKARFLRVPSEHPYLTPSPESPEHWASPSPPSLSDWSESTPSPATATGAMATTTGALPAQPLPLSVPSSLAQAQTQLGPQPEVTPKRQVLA
Dickkopf-related protein 1 (Homo sapiens), sequence (O94907 whole entry, looked up): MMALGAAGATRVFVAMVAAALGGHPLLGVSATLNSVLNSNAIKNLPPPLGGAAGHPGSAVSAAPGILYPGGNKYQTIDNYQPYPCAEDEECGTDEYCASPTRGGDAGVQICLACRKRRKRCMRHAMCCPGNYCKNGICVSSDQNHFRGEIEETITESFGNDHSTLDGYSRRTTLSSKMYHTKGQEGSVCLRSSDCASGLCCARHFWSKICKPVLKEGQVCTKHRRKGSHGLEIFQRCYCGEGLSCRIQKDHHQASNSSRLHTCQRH
Fibroblast growth factor 10 (Homo sapiens), sequence (O15520 whole entry, looked up): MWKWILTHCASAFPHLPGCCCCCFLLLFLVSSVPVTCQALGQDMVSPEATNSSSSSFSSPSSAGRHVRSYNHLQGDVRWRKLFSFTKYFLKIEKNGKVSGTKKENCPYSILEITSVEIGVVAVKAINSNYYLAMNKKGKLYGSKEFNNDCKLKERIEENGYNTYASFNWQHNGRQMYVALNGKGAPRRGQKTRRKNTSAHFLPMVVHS
Follistatin-related protein 3 (Homo sapiens), sequence (O95633 whole entry, looked up): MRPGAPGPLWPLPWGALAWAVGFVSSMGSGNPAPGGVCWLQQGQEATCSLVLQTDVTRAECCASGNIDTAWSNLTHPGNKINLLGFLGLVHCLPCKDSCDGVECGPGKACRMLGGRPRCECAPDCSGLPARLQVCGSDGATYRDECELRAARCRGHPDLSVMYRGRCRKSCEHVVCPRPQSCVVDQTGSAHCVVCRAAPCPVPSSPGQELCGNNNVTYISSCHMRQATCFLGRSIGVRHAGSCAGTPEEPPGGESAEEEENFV

As to `COC(=O)C(CC#Cc1ccc2c(c1)[C@]1(C(=O)N2)[C@H](c2ccc(O)cc2)N2[C@H](c3ccccc3)[C@H](c3ccccc3)OC(=O)[C@H]2[C@@H]1C(=O)NC[C@H](O)c1ccccc1)C(=O)OC`, the composite z-score was 1.55 in experiment [1]; 1.97 in experiment [5]; 0.0634 in experiment [7]; 0.668 in [8]; 1.09 in experiment [9]; 0.128 in experiment [10]. For the same compound, the composite z-score is -0.282 in experiment [11]; 0.6 in [12]; 0.405 in [13]; 0.986 in [15]; 1.11 in [16]; 0.588 in experiment [17]. Besides, the composite z-score was determined as 0.523 in experiment [18], 0.432 in experiment [19] and 0.335 in [20]. Also, the z-score in [2] is 0.31 (inactive); in [3], 0.174 (inactive); in experiment [4] it was -0.131 (inactive); in experiment [6], -0.968 (inactive); in [14], 0.0183 (inactive).
For `CCCCC(O)C1C=CC2C(=O)N(C)C(=O)C2N1N(c1ccccc1)c1ccccc1` (stereo not given), the composite z-score in experiment [1] is 1.56; in experiment [5], 3.1; in experiment [7], -0.0441; in experiment [8], -0.0371; in experiment [9], 1.1; in [10], 0.111. For the same compound, the composite z-score came to 1.5 in [11]; 0.866 in experiment [12]; 1.31 in experiment [13]; 0.42 in experiment [15]; 1.02 in experiment [16]; 0.0978 in experiment [17]. The composite z-score is 0.424 in experiment [18], -0.73 in experiment [19] and 1.18 in experiment [20]. Also, the z-score in experiment [2] was -0.0289 (inactive); in experiment [3], 0.483 (inactive); in [4], 0.251 (inactive); in experiment [6], -1.8 (inactive); in experiment [14], 1.44 (inactive).
With `CC(C)N1C(=O)C[C@@](C(=O)NC2CC2)(c2ccc([N+](=O)[O-])cc2)[C@H]1c1ccc(CO)cc1`, the composite z-score in experiment [1] is 0.978; in [5], 3.25; in experiment [7] it was 0.0702; in experiment [8], -1.15; in [9], -0.46; in experiment [10] it was -0.281. The composite z-score is -0.66 in [11]; 0.34 in experiment [12]; 0.993 in experiment [13]; -0.576 in [15]; -0.3 in [16]; -1.18 in [17]. The composite z-score is -1.1 in experiment [18], -0.674 in experiment [19] and -1.48 in experiment [20]. The z-score is -0.195 (inactive) in [2]; -1.08 (inactive) in experiment [3]; 0.601 (inactive) in experiment [4]; 0.718 (inactive) in experiment [6]; -1.34 (inactive) in experiment [14].
On to `COc1ccc([Si](C)(C)[C@H]2[C@H](CC(=O)N3CCC[C@H]3CO)O[C@@]3(C(=O)N(Cc4ccc(N5CCOC5=O)cc4)c4ccccc43)[C@@H]2C)cc1`, for which the composite z-score in [1] was 1.56; in experiment [5], 2.31; in [7], -0.0063; in [8], 1.32; in experiment [9] it was 1.11; in experiment [10], -0.0409. The composite z-score was 1.08 in [11]; -0.214 in experiment [12]; -0.246 in experiment [13]; 1.22 in experiment [15]; 1.14 in experiment [16]; 0.737 in experiment [17]. Also, the composite z-score was found to be 1.06 in [18], 0.672 in [19] and 0.378 in experiment [20]. Further, the z-score is -0.546 (inactive) in experiment [2]; 0.0871 (inactive) in [3]; -0.38 (inactive) in experiment [4]; 1.08 (inactive) in experiment [6]; 0.467 (inactive) in experiment [14].
Take `C=CCC(OC(C)=O)[C@@H]1[C@@H](N(Cc2cccc3ccccc23)C(=O)Cc2ccc(F)cc2)c2cc(OCCCO)ccc2N1C(=O)c1ccc2ccccc2c1` (stereo not given in full): the composite z-score in [1] is -0.209; in experiment [5], 0.226; in experiment [7], 0.0261; in experiment [8], 0.154; in experiment [9] it was 0.268; in [10], -0.0967. In addition, the composite z-score is -0.246 in experiment [11]; -0.469 in experiment [12]; 0.0515 in [13]; -0.134 in [15]; 0.0566 in [16]; 0.0199 in experiment [17]. The results for the composite z-score in [18], in [19] and in [20] were 0.565, 0.301 and 1.24, respectively. Also, the z-score was -0.19 (inactive) in experiment [2]; 1.43 (inactive) in experiment [3]; -0.235 (inactive) in experiment [4]; 0.693 (inactive) in experiment [6]; -0.527 (inactive) in [14].
